The values that follow come from PubChem BioAssay (Tox21).

Unmarked numbers belong to inactive results. Inconclusive results are not listed. The source made the active and inactive calls. Unless noted, calls follow the shape of the dose curve; as a rule, active = well fitted curve in the direction sought with a large enough effect in the repeat runs; inconclusive = weak or mixed curves; inactive = flat fitted curve, though single readings scatter.

Assay [1] is described as follows: qHTS assay to test for compound auto fluorescence at 535 nm (green) in HEK293 cells (AID 720680). Background: qHTS replaces the single test concentration by a dilution series.
Assay [2] can be described thus: qHTS assay to test for compound auto fluorescence at 460 nm (blue) in HEK293 cell free culture (AID 720681). Also: potency is read from the fitted curve at half-maximal effect. The procedure, abridged: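 Compounds were added to cell-free DMEM with 10% FBS and fluorescence read directly. The blue channel used 405 nm excitation and 460 nm emission, with triamterene as the reference fluorophore.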
The nature of assay [3]: qHTS assay to test for compound auto fluorescence at 535 nm (green) in HEK293 cell free culture (AID 720682). The procedure, abridged:
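Compounds were pin-transferred into cell-free DMEM with 10% FBS, and green fluorescence was read at excitation 485 nm and emission 535 nm. Intensities were expressed as fluorescein-equivalent values.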

Assay [4] is described as follows: qHTS assay to test for compound auto fluorescence at 590 nm (red) in HepG2 cell free culture (AID 720684). The procedure, abridged:
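Rose Bengal sodium served as the reference for red signal. Test compounds were dispensed into serum-containing MEM (10% FBS) without cells, and plates were read at 540/590 nm.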

Assay [5] can be described thus: qHTS assay to test for compound auto fluorescence at 460 nm (blue) in HepG2 cell free culture (AID 720685). The procedure, abridged: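 Cell-free plates of MEM plus 10% FBS received 23 nL compound or DMSO vehicle; blue-channel (405/460 nm) intensity scored against triamterene as reference fluorophore.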
Assay [6] can be described thus: qHTS assay to test for compound auto fluorescence at 535 nm (green) in HepG2 cell free culture (AID 720686).
A short description of assay [7]: qHTS assay to test for compound auto fluorescence at 460 nm (blue) in HepG2 cells (AID 720687). A digest of the protocol:
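HepG2 cells in MEM with 10% FBS, attached overnight at 37 C, were exposed to compound or DMSO for 1 hr at 37 C, 5% CO2. Blue fluorescence was read at 405/460 nm, with triamterene as reference fluorophore.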

Assay [8] has as its target Glucocorticoid receptor (Homo sapiens) (UniProt P04150). The experiment in a line: qHTS assay to identify small molecule agonists of the glucocorticoid receptor (GR) signaling pathway (AID 720691; active = well fitted activation curve with a large enough effect in the signal ratio in the repeat runs, not every such curve was filed as active; the % refers to the signal ratio). A digest of the protocol: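 HeLa GR-bla reporter line; cells pre-incubated 4 h, compound in DMSO 18 h at 37 C; LiveBLAzer B/G FRET substrate 2 h RT; fluorescence intensity read-out.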

Assay [9] shares this target. The experiment in a line: qHTS assay to identify small molecule antagonists of the glucocorticoid receptor (GR) signaling pathway (AID 720692; active = well fitted inhibition curve with a large enough effect in the signal ratio in the repeat runs, not every such curve was filed as active; the % refers to the signal ratio). A digest of the protocol: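 Read-out: beta-lactamase FRET substrate fluorescence, 2 h at room temperature, in HeLa cells stably carrying a GRE-driven bla reporter. Compounds were co-incubated with 5 nM dexamethasone agonist (final) for 18 h at 37 C.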

The nature of assay [10]: qHTS assay to test for compound auto fluorescence at 590 nm (red) in HEK293 cell free culture (AID 720683). A digest of the protocol:
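Cell-free wells of DMEM with 10% FBS received compound, and intrinsic fluorescence was read at excitation/emission 540/590 nm. Values expressed as equivalence to Rose Bengal sodium.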
% is scaled to controls: 0 for no effect and ±100 for the full control effect.

Glucocorticoid receptor (Homo sapiens), sequence (P04150 whole entry, looked up): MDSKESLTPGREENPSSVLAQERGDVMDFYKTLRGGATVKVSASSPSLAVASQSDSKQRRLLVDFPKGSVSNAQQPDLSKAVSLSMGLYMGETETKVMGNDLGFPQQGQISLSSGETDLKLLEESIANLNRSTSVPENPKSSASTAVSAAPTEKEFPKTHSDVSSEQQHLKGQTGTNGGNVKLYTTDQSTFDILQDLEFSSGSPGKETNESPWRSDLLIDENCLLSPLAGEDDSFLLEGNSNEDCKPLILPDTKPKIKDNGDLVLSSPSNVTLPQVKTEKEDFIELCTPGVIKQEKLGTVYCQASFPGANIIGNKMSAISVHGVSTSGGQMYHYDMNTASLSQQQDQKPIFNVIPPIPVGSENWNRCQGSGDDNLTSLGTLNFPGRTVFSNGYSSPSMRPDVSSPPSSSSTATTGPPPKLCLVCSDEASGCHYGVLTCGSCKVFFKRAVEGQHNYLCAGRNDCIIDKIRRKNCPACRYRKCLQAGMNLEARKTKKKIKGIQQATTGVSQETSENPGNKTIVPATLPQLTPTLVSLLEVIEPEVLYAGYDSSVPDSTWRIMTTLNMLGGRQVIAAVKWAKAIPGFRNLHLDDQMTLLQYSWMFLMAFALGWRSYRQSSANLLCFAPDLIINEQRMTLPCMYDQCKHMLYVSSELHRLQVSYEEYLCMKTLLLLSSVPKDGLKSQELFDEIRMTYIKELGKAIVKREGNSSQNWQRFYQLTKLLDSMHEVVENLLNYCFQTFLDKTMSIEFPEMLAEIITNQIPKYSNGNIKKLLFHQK

With `O=[N+]([O-])c1ccc(Cl)cc1Cl`, the compound was classed as inactive in assay [1], in [3], in assay [4], in assay [5], in assay [6] and in [7]. Besides, the Potency result in assay [2], in [8] and in assay [9] was “inactive” throughout.

Regarding `CC(C)CCCCCOC(=O)CS`, the compound was classed as inactive in [1], in assay [10], in assay [4], in assay [5], in assay [6] and in [7]. The Potency entry in assay [2], in [8] and in assay [9] was “inactive” each time.

As for `CC[C@H](NC(C)C)[C@H](O)c1ccc(O)c2[nH]c(=O)ccc12`, the compound was called inactive in assay [1], in assay [3], in [5], in assay [6] and in assay [7]. The Potency in [2] is 14.1 µM (active). For the same compound, the Potency result in assay [8] and in assay [9] was “inactive” in each case.

Consider `CCCCOc1ccc(N)cc1`, for which the result in assay [1], in assay [3], in assay [4], in assay [5] and in assay [6] was inactive. Also, the Potency result in assay [2], in assay [8] and in assay [9] was “inactive” in each case.

Take `CC(=O)Nc1ccn(C2COC(COC(=O)c3ccccc3)O2)c(=O)n1` (stereo unspecified): the call in assay [1], in assay [10], in assay [5], in assay [6] and in [7] was inactive. In [2], the Potency entry was “inactive”.

As for `CCC(C)C1N=C(C)C(C)S1` (stereo unspecified), the outcome in assay [1], in assay [10], in assay [4], in [5] and in [6] was inactive. Moreover, the Potency entry in assay [2], in [8] and in assay [9] was “inactive” in each case.

Take `NC(=O)c1ccccc1`: the call in assay [1], in assay [3], in assay [5], in [6] and in assay [7] was inactive. Further, the Potency entry in assay [2], in assay [8] and in assay [9] was “inactive” in each case.

For `CCCCCCCCCCCCN1CCOCC1`, the compound was called inactive in assay [1], in assay [3], in [4], in assay [5], in assay [6] and in [7]. In addition, the Potency entry in assay [2], in assay [8] and in [9] was “inactive” in each case.

Take `C=C[Si]1(C)O[Si](C)(C=C)O[Si](C)(C=C)O[Si](C)(C=C)O1` (stereo unspecified): the compound was classed as inactive in [1], in [10], in [4], in assay [5], in assay [6] and in assay [7]. The Potency entry in assay [2], in [8] and in assay [9] was “inactive” throughout.

As to `C[C@@H](O)[C@H]1C(=O)N2C(C(=O)O)=C(S[C@@H]3CN[C@H](CNS(N)(=O)=O)C3)[C@H](C)[C@H]12`, the result in assay [1], in assay [10], in assay [4], in assay [5] and in assay [6] was inactive. The Potency entry in assay [2], in assay [8] and in assay [9] was “inactive” in each case.

`CCc1c(C)[nH]c2c1C(=O)C(CN1CCOCC1)CC2` (stereo unspecified): the fluorescence, % of fluorescein in assay [1] was 0.152% [at 18.6 µM]. Besides, the fluorescence, % of fluorescent control in assay [2] was 0.0226% [at 18.6 µM]; in assay [10], 0.113% [at 18.6 µM]; in assay [5] it was -0.0691% [at 18.6 µM]; in [7], 0.0012% [at 18.6 µM]. The fluorescence, % of Rose Bengal in assay [4] is -0.199% [at 18.6 µM]. Moreover, the fluorescence, % of fluorescein control in assay [6] is 0.0022% [at 18.6 µM].

Take `CC1=C(C)C(=O)C(C(CCCCCC(=O)O)c2ccccc2)=C(C)C1=O` (stereo unspecified): the compound was classed as inactive in [1], in assay [10], in assay [4], in [5], in assay [6] and in assay [7]. Moreover, the Potency result in assay [2], in assay [8] and in assay [9] was “inactive” each time.

Turning to `CC1(C)CC(=O)CC(C)(C)N1`, the call in [1], in assay [3], in assay [4], in assay [5], in [6] and in [7] was inactive. Also, the Potency result in assay [2], in assay [8] and in assay [9] was “inactive” in each case.

For the compound `O=C(O)COCC(=O)O`, the outcome in assay [1], in [10], in [4], in assay [5], in assay [6] and in [7] was inactive. For the same compound, the Potency entry in [2], in assay [8] and in assay [9] was “inactive” throughout.

As to `CC(C)=CCCC(C)C=O` (stereo unspecified), the result in assay [1], in assay [10], in [4], in [5], in assay [6] and in assay [7] was inactive. Besides, the Potency result in [2] is “inactive”.

`Clc1nc2ccccc2nc1Cl`: the result in assay [1], in assay [4], in assay [5], in assay [6] and in assay [7] was inactive. In addition, the Potency result in [2], in assay [8] and in assay [9] was “inactive” throughout.

Consider `OCC(O)c1ccccc1` (stereo unspecified), for which the compound was classed as inactive in assay [1], in assay [3], in assay [10], in assay [4], in [5] and in assay [6].

Take `COc1ccc(C(=O)c2ccc(C)cc2)c(O)c1`: the compound was classed as inactive in [1], in assay [4], in assay [5], in [6] and in assay [7]. The Potency result in assay [2] was “inactive”.

Regarding `CC(C)(Cc1c[nH]c2ccccc12)NCC(O)COc1ccccc1C#N` (stereo unspecified), the outcome in [1], in [5], in assay [6] and in assay [7] was inactive. Besides, the Potency entry in assay [2] is “inactive”.

With `Cc1c(N=C=O)cccc1N=C=O`, the compound was classed as inactive in assay [1], in [10], in assay [4], in [5], in assay [6] and in assay [7]. Besides, the Potency entry in [2], in [8] and in assay [9] was “inactive” throughout.

Take `CCOC(C)OCC`: the outcome in assay [1], in [3], in assay [4], in assay [5], in assay [6] and in assay [7] was inactive. Further, the Potency entry in assay [2], in [8] and in assay [9] was “inactive” each time.

In the case of `CC(C)(C)N`, the compound was called inactive in assay [1], in assay [10], in assay [4], in assay [5], in assay [6] and in assay [7]. Further, the Potency entry in assay [2], in [8] and in [9] was “inactive” throughout.

For `CCCCCCCCNC`, the call in assay [1], in assay [3], in [4], in [5], in [6] and in assay [7] was inactive. The Potency result in [2], in [8] and in assay [9] was “inactive” each time.

With `Cc1ccc(NC(=O)c2ccc(CN3CCN(C)CC3)cc2)cc1Nc1nccc(-c2cccnc2)n1`, the outcome in assay [1], in assay [10], in assay [4], in assay [5], in assay [6] and in assay [7] was inactive. Moreover, the Potency entry in assay [2] is “inactive”.
